ATXN viability: cell viability loss in ATXN counter-screen; hit rate 0.49% among 400,000; S2 cells (HEK-293 line with an ATXN2-luciferase reporter) viability, CellTiter-Fluor protease fluorescence, 24 h; Potency, µM (doses to about 56.7 µM), most hits filed as cytotoxic; further: nearly all actives have a fitted effect of over 40% in size
ATXN2 expr inh: ATXN2 expression inhibition. HEK-293 ATXN2-luciferase reporter, luminescence, 24 h. hit rate 0.72% among 360,000. Potency, µM (top dose mostly 57 µM), usual class: inhibitors. AID 1745845; further: nearly all actives have a fitted effect of over 55% in size
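qHTS (up to 57 uM final) was run with 24 h compound exposure of reporter cells at 37 °C. Each well was multiplexed: SteadyGlo luminescence measured ATXN2-luciferase expression after a fluorogenic Gly-Phe-AFC viability readout (25 uM final).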
Six1-Eya2 blk: blocks human Six1 binding to Eya2; Q15475+O00167; AlphaScreen GST-Six1/His-Eya2 binding, biochemical; hits give low values; activity change, % (no concentration beside the values); hit rate 0.56% among 360,000; AID 651725; in the data active means activity change below about -65%; inconclusive means mostly about -30% to -63%
Target sequence (O00167 whole entry, looked up): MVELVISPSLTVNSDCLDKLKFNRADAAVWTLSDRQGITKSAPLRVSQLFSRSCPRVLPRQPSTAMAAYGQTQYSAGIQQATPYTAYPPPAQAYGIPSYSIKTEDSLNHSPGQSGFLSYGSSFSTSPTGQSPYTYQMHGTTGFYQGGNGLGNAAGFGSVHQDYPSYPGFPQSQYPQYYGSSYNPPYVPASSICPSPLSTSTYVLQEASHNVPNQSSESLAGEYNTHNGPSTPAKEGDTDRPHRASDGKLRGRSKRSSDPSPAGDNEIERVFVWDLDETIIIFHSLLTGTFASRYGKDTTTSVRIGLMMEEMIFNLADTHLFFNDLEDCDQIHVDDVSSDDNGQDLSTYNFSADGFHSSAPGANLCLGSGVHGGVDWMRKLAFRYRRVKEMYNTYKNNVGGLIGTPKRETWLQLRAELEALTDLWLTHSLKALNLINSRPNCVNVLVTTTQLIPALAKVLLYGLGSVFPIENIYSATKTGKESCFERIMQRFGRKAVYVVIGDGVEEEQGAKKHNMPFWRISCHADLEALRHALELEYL
Target sequence (Q15475 whole entry, looked up): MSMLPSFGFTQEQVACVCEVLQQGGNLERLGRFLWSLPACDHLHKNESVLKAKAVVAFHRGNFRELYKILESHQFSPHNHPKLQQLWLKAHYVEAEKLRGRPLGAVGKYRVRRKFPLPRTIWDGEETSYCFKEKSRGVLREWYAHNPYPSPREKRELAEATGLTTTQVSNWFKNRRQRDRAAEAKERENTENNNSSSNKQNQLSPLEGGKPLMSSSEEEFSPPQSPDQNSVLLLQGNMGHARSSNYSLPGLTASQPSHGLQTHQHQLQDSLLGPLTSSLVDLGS
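Compounds are tested against tagged Six1 and Eya2 proteins bridged by glutathione donor and nickel acceptor beads; after a one-hour incubation at 37 °C without light, AlphaScreen emission is recorded.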
CtBP-E1A blk: CtBP/E1A binding inhibition. AlphaScreen GST-E1A/His-CtBP binding, 1536-well; hits give low values. activity change, % (no concentration beside the values). hit rate 0.49% among 340,000; in the data active means activity change below about -65%; inconclusive means mostly about -30% to -63%
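Homogeneous bead-based format: GST-tagged E1A captured on glutathione donor beads, His-tagged CtBP on nickel acceptor beads; compounds precede bead addition by 2 h at 37 °C.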
HepG2 viability: counter-screen for TGF-b inhibitors: cytotoxicity in HepG2 cells. Potency, µM (highest dose often 46.1 µM), hits mostly cytotoxic. hit rate 0.76% among 410,000. HepG2 CAGA-GFP viability, ATP luminescence, 18 h
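CellTiter-Glo luminescence gave cytotoxicity after 18 hours at 37 degrees C. The cells were HepG2 CAGA-GFP in 1% FBS DMEM, stimulated with 500 pg/mL TGF-beta after compound addition. %Activity was normalised to no-cell wells (complete cell-killing) and DMSO (no toxicity), and curves were fitted and classified.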
TGFb SMAD3 inh: inhibitors of TGF-b signaling; HepG2 CAGA-GFP TGF-b/SMAD3 reporter, GFP fluorescence, 18 h; TGF-beta stimulated, 500 pg/mL final; Potency, µM (series often up to 46.1 µM), hits mostly inhibitors; hit rate 1.2% among 410,000; further: nearly all actives have a fitted effect of over 65% in size
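HEPG2 CAGA-GFP cells (1000/well, DMEM with 1% FBS) were pre-incubated 2 h at 37 degrees C, given compound by pin tool, then stimulated with TGF-beta at 500 pg/mL final for 18 h before per-cell GFP fluorescence imaging.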
A number is an active result; - = inactive; ? = inconclusive; . = not tested or not shown; ! = a repeat was not active. Rows were chosen to be rich in hits. Some 2.8% of all compounds tested hit in one or more screens of this group. Unless noted, the call rests on the fitted dose curve; in most records, active means well fitted curve in the direction sought with a large enough effect; inconclusive means small, poorly fitted or top-dose-only effect, or another doubt; inactive means no such curve, though single readings can be large; an effect the other way counts as inactive or inconclusive.

SMILES | ATXN viability | ATXN2 expr inh | Six1-Eya2 blk | CtBP-E1A blk | HepG2 viability | TGFb SMAD3 inh
COc1c[nH]n(C2CCCCC2)c(=O)c1=O | 22.4µM | - | - | - | - | -
CN(C)c1ccc(Cn2ccc3ccccc32)cc1 | . | . | . | . | - | ?
O=C(CCc1nnc2n(Cc3ccccc3Cl)c(=O)c3ccccc3n12)Nc1ccccc1 | . | . | . | . | - | -
CCN(c1ccccc1)c1nnc(NC(=O)Nc2ccc(Br)cc2)s1 | . | . | . | . | - | -
Cc1cccc2nc(CNC(=O)CN3Cc4ccccc4OC(c4ccccc4F)C3)cn12 (configuration not stated) | - | . | . | . | . | .
CC(=O)Nc1cccc(Oc2ncnc3scc(-c4ccc(C)cc4)c23)c1 | 31.6µM | ? | - | - | - | ?
COc1cc(-c2cnc3ccccc3c2)cc2c1OCCN(C(=O)Cn1nccc1C)C2 | - | . | . | . | . | .
N#Cc1ccc(NC(=O)C2Cc3ccccc3CN2S(=O)(=O)c2ccc(F)cc2)cc1 (configuration not stated) | . | . | . | . | - | .
CCc1cnc(Nc2nc(C(N)c3ccccc3Cl)cs2)nc1 (configuration not stated) | - | - | ? | ? | - | -
NC(Cc1ccc(Cl)cc1)c1csc(Nc2cc(NCCCO)ncn2)n1 (configuration not stated) | - | ? | -69.6 | -78.3 | - | ?
CN1CCC(Nc2ncc3ncnc(Nc4ccc(F)c(Cl)c4)c3n2)CC1 | ? | 28µM | . | . | . | .
CS(=O)(=O)c1ccc2nc(NC(=O)c3cccs3)sc2c1 | - | ? | - | - | 10µM | -
Cc1ccc(-c2nnc(Nc3ccc4c(c3)OCO4)c3ccccc23)cc1S(=O)(=O)NCCO | - | - | - | - | - | ?
Cc1ccc(S(=O)(=O)c2nnn3c2nc(N2CCCC(C)C2)c2cc(Cl)ccc23)cc1C (configuration not stated) | - | - | . | . | - | -
Cn1nnnc1Sc1ncnc2scc(-c3cc4ccccc4o3)c12 | 13µM | 5.6µM | . | . | 4.5µM | 2.5µM
COc1ccc(N(Cc2ccccc2)C(=O)c2nc(S(C)(=O)=O)ncc2Cl)cc1 | . | . | . | . | - | 2µM
O=C(CSc1ccc(-c2ccccn2)nn1)NC1CCCCC1 | - | - | -90 | -72 | - | -
O=C(O)COc1ccc(/C=C2\SC(=Nc3ccccc3)N(c3ccccc3)C2=O)cc1 | - | . | - | . | - | -
C[n+]1ccc(/C=C/c2cc[n+](C)c3ccccc23)c2ccccc21 | . | . | . | . | - | 7.08µM
CCc1cnc(Nc2nc(C(N)Cc3ccc(Cl)cc3)cs2)nc1 (configuration not stated) | . | ? | - | - | - | ?
COc1ccc(/C=C/C(=O)c2ccc(O)cc2)cc1COc1ccc(F)cc1 | - | ? | - | - | 16µM | ?
Cc1ccccc1Cn1c(CN2CCC(C(=O)NCc3cccnc3)CC2)cc2ccccc21 | . | ? | . | . | - | 15.8µM
Cc1cccc(C)c1NC(=S)N(CCN(C)C)C(C)c1ccccn1 (configuration not stated) | - | . | -82.9 | -72.1 | - | -
C[N+]1=C(/C=C/Nc2ccccc2Cl)C(C)(C)c2ccccc21 | - | - | - | - | - | ?
Cc1ccc(SC(CC(=O)c2ccc(F)cc2)C(=O)O)cc1 (configuration not stated) | - | - | - | - | - | -
SMILES | ATXN viability | ATXN2 expr inh | Six1-Eya2 blk | CtBP-E1A blk | HepG2 viability | TGFb SMAD3 inh
CCN(CC)C(=O)c1ccc(Nc2nnc(-c3ccc(C)c(S(=O)(=O)NC)c3)c3ccccc23)cc1 | - | - | . | . | - | 11.2µM
COc1ccc(CCCNC(=O)C2Cc3c(-c4ccccc4)ccnc3O2)cc1 (configuration not stated) | 18µM | ? | - | - | - | ?
COc1ccc2c(c1)C[C@]1(C)c3ccccc3C(=O)N(Cc3ccccc3)[C@H]21 | ? | ? | - | - | - | 11.2µM
CC(=O)n1nnc2ccccc21 | . | . | . | . | - | -
CCOc1ccc(CC(=O)NC2CC(=O)N(c3cccc(F)c3)C2)cc1 (configuration not stated) | . | . | . | . | - | -
CCOc1ccc(N=C/C=C/c2ccccc2)c(O)c1 | ? | . | - | . | - | 14.1µM
O=Cc1cn(-c2ccccc2)nc1-c1ccc(F)cc1 | - | . | - | . | - | -
CC[n+]1c(/C=C2\C=C(C)CC(C)(C)C2)sc2ccccc21 | ? | ? | - | - | - | 10µM
COc1ccc2c(c1)c1c(c(=O)n(Cc3ccccc3)c(=O)n1CC(=O)Nc1ccccc1F)n2C | - | - | . | . | - | -
O=C(c1ccc(Cl)cc1)N(Cc1ccco1)Cc1ccco1 | . | . | . | . | - | -
COCC(=O)Nc1cc(C(=O)N2CCc3sccc3C2)c2c(c1)nc(-c1ccncc1)n2C | - | . | . | . | . | .
COc1ccc(NCc2cc3cc4c(cc3n(CC(=O)Nc3ccc(F)cc3F)c2=O)OCO4)cc1 | . | . | . | . | - | -
O=C(CCc1c[nH]c2ccccc12)N1CCC(n2c(C3CCCO3)nc3cc(C(F)(F)F)ccc32)CC1 (configuration not stated) | - | . | . | . | . | .
CC(C)C(N)c1csc(Nc2ccccn2)n1 (configuration not stated) | ? | - | -83.2 | -90.7 | - | -
Cc1cccnc1C(c1ccc(F)cc1)N(C)C(=O)C1CCN(CCCOc2ccc(F)cc2)CC1 (configuration not stated) | ? | - | - | - | - | -
COc1cc([C@@H]2c3cc4c(cc3[C@@H](O[C@@H]3O[C@@H]5CO[C@@H](c6cccs6)O[C@@H]5[C@H](O)[C@@H]3O)[C@H]3COC(=O)[C@H]23)OCO4)cc(OC)c1O | . | 0.172µM | . | . | . | .
Nc1nc2c(ncn2COC(CO)CO)c(=O)[nH]1 | - | 24.3µM! | - | - | - | -

Compound activity from PubChem.
